Screening data: PubChem BioAssay, National Center for Advancing Translational Sciences (NCATS)
In the library only some 8.7% were active in any assay of this set; here they are far more common.
G9a block = inhibitors of human histone lysine methyltransferase G9a | Q96KQ7 | Potency, µM (top dose mostly 102 µM), most hits filed as inhibitors | hit rate 8.8% among 350,000 | G9a H3K9 monomethylation, AlphaScreen, 2 h | AID 504332; also: nearly all actives have a fitted effect of over 75% in size
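AlphaScreen read-out: biotin-H3K9 peptide (500 nM) methylation by 20 nM enzyme with 20 uM SAM, 2 h at room temperature after 15 min compound preincubation; anti-monomethyl H3K9 antibody plus donor/acceptor beads, 10 min dark.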
ALOX12 inh = inhibitors of human 12S-lipoxygenase ALOX12; P18054; hit rate 1.1% among 580,000; purified 12hLO, xylenol orange hydroperoxide absorbance; Potency, µM (highest dose often 108 µM), actives largely listed as inhibitors
Target sequence (P18054 whole entry, looked up): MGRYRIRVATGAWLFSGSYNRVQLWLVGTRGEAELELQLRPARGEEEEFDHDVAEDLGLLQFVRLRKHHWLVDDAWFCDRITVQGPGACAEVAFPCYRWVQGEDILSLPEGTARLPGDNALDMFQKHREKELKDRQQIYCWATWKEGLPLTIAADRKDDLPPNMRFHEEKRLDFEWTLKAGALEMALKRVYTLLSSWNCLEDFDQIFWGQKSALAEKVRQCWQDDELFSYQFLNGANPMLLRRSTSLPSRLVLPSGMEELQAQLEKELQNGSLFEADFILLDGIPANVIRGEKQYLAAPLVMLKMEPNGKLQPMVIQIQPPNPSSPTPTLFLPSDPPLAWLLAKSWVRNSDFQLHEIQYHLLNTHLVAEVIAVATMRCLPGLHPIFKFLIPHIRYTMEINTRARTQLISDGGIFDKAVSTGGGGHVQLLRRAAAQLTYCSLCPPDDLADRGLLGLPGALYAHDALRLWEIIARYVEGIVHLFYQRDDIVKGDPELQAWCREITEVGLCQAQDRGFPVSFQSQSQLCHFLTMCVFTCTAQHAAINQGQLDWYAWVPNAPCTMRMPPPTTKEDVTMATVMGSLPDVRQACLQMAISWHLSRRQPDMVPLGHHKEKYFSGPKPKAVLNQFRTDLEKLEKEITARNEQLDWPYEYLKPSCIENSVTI
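Hydroperoxide product was detected by ferrous iron/xylenol orange as the 573 to 405 nm absorbance ratio. Arachidonic acid at 40 uM (final) was turned over for 30 min at room temperature by 150 nM human 12hLO, pH 7.0 Hepes buffer, after 15 min compound preincubation.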
Sfp PPTase inh = inhibitors of Bacillus subtilis Sfp phosphopantetheinyl transferase | Q9F4F7 | Biochemical Sfp PPTase activity, qHTS | Potency, µM, most hits filed as inhibitors | hit rate 3.5% among 310,000 | AID 1490;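 also: the enzyme is Sfp with the accession as filed and its product quenches rhodamine fluorescence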
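Reaction rates are the 30-min fluorescence difference (ex 525, em 598 nm) in wells containing 15 nM Sfp, 5 uM rhodamine-CoA and 12.5 uM BHQ-2-YbbR at pH 7.6 with 10 mM MgCl2.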
BAZ2B block = blocks human BAZ2B; Q9UIF8; AlphaScreen BAZ2B-H3K14Ac peptide displacement; Potency, µM (top dose mostly 114 µM), most hits filed as inhibitors; hit rate 4.4% among 360,000; AID 504333; also: nearly all actives have a fitted effect of over 60% in size
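In this displacement format the biotinylated H3(5-23) peptide acetylated at Lys14 serves as ligand at 50 nM, with BAZ2B at 50 nM in PBS pH 7.4 containing 0.01% Tween-20. Donor and acceptor beads are 10 ug/mL final.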
HP1b chromo inh = HP1-beta chromodomain-methylated histone interaction inhibition. P83916. AlphaScreen HP1-beta / biotin-H3K9me3 peptide binding. Potency, µM (doses to about 114 µM), usual class: inhibitors. hit rate 0.56% among 390,000. AID 540317; also: nearly all actives have a fitted effect of over 70% in size
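Compound inhibition of the preformed complex between 50 nM HP1-beta and 50 nM biotinylated H3K9me3 peptide was read by AlphaScreen. Buffer was PBS pH 7.4 with 0.01% Tween-20. Incubations ran 30 min at room temperature, with 10 ug/mL donor/acceptor beads.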
JMJD2A Tudor = inhibitors of human JMJD2A Tudor domain; O75164; AlphaScreen JMJD2A-Tudor / H3K4me3 peptide binding; Potency, µM (highest dose often 114 µM), hits mostly inhibitors; hit rate 4.4% among 390,000; AID 504339; also: nearly all actives have a fitted effect of over 50% in size
Numbers stand for hits; ! = a repeat was not active; [ ] = remark or other dose. Calls follow the shape of the dose curve; as a rule, active = well fitted curve in the direction sought with a large enough effect; inconclusive = small, poorly fitted or top-dose-only effect, or another doubt; inactive = no such curve, though single readings can be large; an effect the other way counts as inactive or inconclusive.

`C#CCOCCOCCOCCNc1nc(N2CCN(C(=O)[C@H]([C@@H](C)CC)n3cc([C@@H](N)Cc4ccc(O)cc4)nn3)CC2)nc(N2CCN(C(=O)[C@H](CCCCN)n3cc([C@@H](N)CC(C)C)nn3)CC2)n1` gave G9a block inconclusive, Sfp PPTase inh inactive and BAZ2B block 79µM.
For CCOC(=O)c1c(C)[nH]c(C2=NNC(=Nc3ccccc3OC)SC2)c1C the results were G9a block inconclusive, ALOX12 inh inactive, Sfp PPTase inh 79µM, BAZ2B block inconclusive, HP1b chromo inh inconclusive and JMJD2A Tudor 50µM.
CC(=O)c1ccc(S(=O)(=O)NCc2ccc(C(=O)N3CCN(c4cccc(C)c4)CC3)cc2)cc1 was read as ALOX12 inh inactive.
`O=C(Cn1cccc1-c1nc(-c2ccc3c(c2)OCO3)no1)Nc1ccc(F)cc1` gave ALOX12 inh inactive.
CNc1oc(-c2ccc(C)cc2)nc1P(=O)(c1ccccc1)c1ccccc1 was read as G9a block inactive[12.7 µM], ALOX12 inh inconclusive, Sfp PPTase inh 56.2µM, BAZ2B block inconclusive, HP1b chromo inh inactive and JMJD2A Tudor inconclusive.
`COc1ccc(NS(=O)(=O)c2cc(Br)cc3c2N(C(C)=O)CC3)cc1` gave G9a block inactive, ALOX12 inh inactive, Sfp PPTase inh inactive, BAZ2B block inactive, HP1b chromo inh inactive and JMJD2A Tudor inactive.
Screening Cc1cccc(/C=N/NC(=O)c2ccc(F)cc2)n1 returned G9a block inactive, ALOX12 inh inactive, Sfp PPTase inh 39.8µM, BAZ2B block inactive, HP1b chromo inh inactive and JMJD2A Tudor inactive.
CC(=O)Nc1ccc(C(=O)CSc2nnc(Cn3nnc4ccccc43)n2C)cc1 was read as G9a block 79µM, ALOX12 inh inactive, Sfp PPTase inh inactive, BAZ2B block inactive, HP1b chromo inh inactive and JMJD2A Tudor 56µM.
`O=C(NCc1nnc2ccc(-c3ccccc3)nn12)c1ccccc1F` gave ALOX12 inh inactive.
For CCOc1ccc(NC(=O)Cn2ncc3ccccc3c2=O)cc1 the results were ALOX12 inh inactive.
For CCOC(=O)C(Sc1nn(C)c(=S)s1)C(C)=O (stereo not drawn) the results were G9a block 18µM, ALOX12 inh inconclusive, Sfp PPTase inh 50µM, BAZ2B block inactive, HP1b chromo inh inactive and JMJD2A Tudor inactive.
For COC(=O)[C@@H](Cc1cccnc1)NC(=O)[C@H]1CN(S(=O)(=O)c2ccccc2)CCN1C(=O)c1cccs1 the results were ALOX12 inh inactive.
`O=C(O)c1ccc(-n2c(-c3ccc(Br)cc3)n[nH]c2=S)cc1` gave G9a block inconclusive, Sfp PPTase inh inconclusive, BAZ2B block inactive, HP1b chromo inh inactive and JMJD2A Tudor 7.1µM.
`Cc1ccc(NC(=O)c2nc(S(=O)(=O)Cc3ccc(F)cc3)ncc2Cl)cc1C` gave G9a block inactive, ALOX12 inh inactive, BAZ2B block inactive, HP1b chromo inh inactive and JMJD2A Tudor inactive.
For N#CC1=C2Nc3ccccc3N2C(=O)NC1(c1ccccc1)C(F)(F)F (stereo not drawn) the results were G9a block inactive[12.7 µM], ALOX12 inh inactive, Sfp PPTase inh inactive, BAZ2B block inactive, HP1b chromo inh inconclusive and JMJD2A Tudor 56.2µM.
Cc1nn(-c2ccccc2)c2c1C(c1ccco1)C(C#N)=C(N)O2 (stereo not drawn) was read as G9a block 40µM, ALOX12 inh inconclusive, Sfp PPTase inh inactive, BAZ2B block 40µM, HP1b chromo inh inactive and JMJD2A Tudor 63µM.
`C=C(C)Cn1c(N(C)C)nc2c1c(=O)[nH]c(=O)n2C` gave ALOX12 inh inactive.
Screening COc1ccc(CCNC(=O)CNS(=O)(=O)c2ccc(N(C)C)c([N+](=O)[O-])c2)cc1OC returned G9a block inconclusive, ALOX12 inh inactive, Sfp PPTase inh inactive, BAZ2B block inactive, HP1b chromo inh inactive and JMJD2A Tudor inactive.
CCOC(=O)c1cc2occc2n1Cc1c(F)cccc1Cl was read as G9a block inconclusive, ALOX12 inh inactive, Sfp PPTase inh inactive, BAZ2B block 50µM, HP1b chromo inh inactive and JMJD2A Tudor inactive.
`Cc1noc([C@@H]2CN(Cc3cccc(Cl)c3)C[C@H]2CO)n1` gave ALOX12 inh inactive.
